Structures are written as SMILES. Calls of active or inactive are those of the source.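 How the source made its calls: active means compound at 10 µM that moves glutamate potency by over twofold either way, or clearly lowers or raises peak response; inactive means the rest.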

In the assay the target is Metabotropic glutamate receptor 3 (Rattus norvegicus) (UniProt P31422). The assay can be described thus: mGluR5 PAM selectivity profiling against rat mGluR3, glutamate response modulation, fold shift by Tl+ flux in HEK/GIRK cells (AID 588728). The note with it: HEK/GIRK rat mGluR3, thallium flux, glutamate CRC fold shift, at 10 µM; Emax: measured here: glutamate max response with compound.
Metabotropic glutamate receptor 3 (Rattus norvegicus), sequence (P31422 whole entry, looked up): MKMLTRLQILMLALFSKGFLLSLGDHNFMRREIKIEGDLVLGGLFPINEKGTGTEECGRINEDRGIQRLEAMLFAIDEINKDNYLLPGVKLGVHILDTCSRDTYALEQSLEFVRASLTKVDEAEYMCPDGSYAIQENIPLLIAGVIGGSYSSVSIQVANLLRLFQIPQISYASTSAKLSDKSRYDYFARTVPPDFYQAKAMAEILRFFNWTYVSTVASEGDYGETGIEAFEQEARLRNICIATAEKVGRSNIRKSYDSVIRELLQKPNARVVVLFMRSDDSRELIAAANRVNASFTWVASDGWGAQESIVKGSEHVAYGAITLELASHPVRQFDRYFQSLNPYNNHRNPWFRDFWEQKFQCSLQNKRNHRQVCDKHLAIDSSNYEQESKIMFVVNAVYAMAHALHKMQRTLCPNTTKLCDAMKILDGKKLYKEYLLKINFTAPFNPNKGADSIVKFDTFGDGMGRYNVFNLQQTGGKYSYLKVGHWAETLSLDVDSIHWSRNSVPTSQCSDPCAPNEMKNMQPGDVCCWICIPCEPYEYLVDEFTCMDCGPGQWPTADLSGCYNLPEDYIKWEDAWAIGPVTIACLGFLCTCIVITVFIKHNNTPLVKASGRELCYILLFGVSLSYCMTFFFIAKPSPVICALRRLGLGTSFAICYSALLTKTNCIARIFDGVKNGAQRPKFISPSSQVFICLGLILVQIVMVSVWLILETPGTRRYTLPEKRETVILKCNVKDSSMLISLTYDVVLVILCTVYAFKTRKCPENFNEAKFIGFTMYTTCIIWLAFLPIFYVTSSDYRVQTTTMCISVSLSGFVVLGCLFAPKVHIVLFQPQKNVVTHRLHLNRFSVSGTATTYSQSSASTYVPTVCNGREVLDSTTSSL

Take `C[C@@H](NC(=O)c1ccc(C#Cc2cccc(F)c2)cn1)C(C)(C)O`: the Emax (usually the size of the effect at its maximum, as opposed to the concentration needed) is 89% and the fold shift was 0.95 (inactive).
For `CC1(NC(=O)c2ccc(C#Cc3cccc(F)c3)cn2)COC1` the same measures were 84% and 0.85 (inactive).

The values above are taken from PubChem BioAssay AID588728 (Vanderbilt Specialized Chemistry Center, 2011).
